Experimental data published in PubChem BioAssay AID602441 (National Center for Advancing Translational Sciences (NCATS), 2012).
Screen size: about 1,300 compounds; fewer than 10 were called active. Not shown: some 9% with an inconclusive outcome. Calls follow the shape of the dose curve; as a rule, active = well fitted curve in the direction sought with a large enough effect; inconclusive = small, poorly fitted or top-dose-only effect, or another doubt; inactive = no such curve, though single readings can be large or run the other way. These entries were drawn from the full list.

Assay: qHTS for antagonists of the Thyroid Stimulation Hormone Receptor: Hit Validation in Parental Cell Line; as to activity change, negative = inhibition: 0% is about no effect
Details: parental HEK293 cells lacking TSHR, counter-screen; series mostly up to 56.9 µM; activity change, negative = inhibition: at the top concentration
Description: The thyroid-stimulating hormone receptor (TSHR) is a member of the 7 trans-membrane-spanning receptor (7TMR) family of cell surface receptors. TSHR-mediated hyperthyroidism is important in thyroid pathology. The development of small molecule antagonists of TSHR may lead to therapeutic approaches for TSHR-mediated hyperthyroidism caused by constitutively activating mutations or stimulating auto-antibodies associated with Graves' disease. Graves' disease is the leading cause of hyperthyroidism and is caused by autoantibodies that stimulate TSHR (TsAbs) causing thyroid growth and unregulated overproduction of thyroid hormones and existing treatments have liabilities (agranulocytosis). In addition, TSHRs are known to be expressed in multiple extrathyroidal tissues including bone, brain, kidney, testis, fat and cells of the immune system but the role of the TSHR in these tissues is not clear. Therefore, TSHR antagonists/inverse agonists could be used as probes of extrathyroidal TSHR function. Finally, TSHR inverse agonists, which are a subclass of antagonists that inhibit agonist-independent (or basal or constitutive) TSHR signaling, could be used to inhibit TSH-independent signaling in patients with recurrent or metastatic thyroid cancer who are receiving thyroid hormone to suppress TSH.
In collaboration between scientist from the NCGC and the NIDDK, a miniaturized HTRF high-throughput screen was developed. It's a cell based assay, where an anti cAMP antibody contains a fluorescent cryptate tag (excitation 337 nm; emission 620 nm) and the acceptor is cAMP-d2 (excitation 620 nm; emission 665 nm). When antibody and cAMP-d2 interact and are excited by a 337 nm light, a FRET occurs resulting in emission at 665 nm. The assay is competition between cAMP-d2 and cAMP (from the cell lysate). The homogeneous protocol allows for one step dispense after stimulation that is automation friendly. This is a hit validation assay in a counterscreen using parental HEK 293 cells lines.
NIH Chemical Genomics Center [NCGC]
NIH Molecular Libraries Probe Centers Network [MLPCN]
Assay Provider: Marvin Gershengorn, NIDDK
An anti cAMP antibody contains a fluorescent cryptate tag (excitation 337 nm; emission 620 nm) and the acceptor is cAMP-d2 (excitation 620 nm; emission 665 nm). When antibody and cAMP-d2 interact and are excited by a 337 nm light, a FRET occurs resulting in emission at 665 nm. The assay is competition between cAMP-d2 and cAMP (from the cell lysate). The homogeneous protocol allows for one step dispense after stimulation that is automation friendly. This assay uses parental HEK-EM 293 cells
Potency is read from the fitted curve at half-maximal effect.

With `COCC(C)n1c(COc2ccccc2F)nnc1SCc1c(C)noc1C` (stereo unspecified) as the compound, how does the “activity change, negative = inhibition” value read?
Its value is 2.74% (inactive).

For `N#C/C(=N/Nc1ccc(OC(F)(F)F)cc1)C(N)=S`, which “activity change, negative = inhibition” value is on record?
The value was -5.72% (inactive).

Which “activity change, negative = inhibition” value does the source give for `COc1ccc(-c2csc(/C(C#N)=C\c3ccc(O)c([N+](=O)[O-])c3)n2)cc1OC` here?
Its value is -6.65% (inactive).

For `N#Cc1c(C(F)(F)F)cc(-c2ccc(Cl)cc2)[nH]c1=O`, which “activity change, negative = inhibition” value is on record?
The value was -0.329% (inactive).

Which “activity change, negative = inhibition” value does the source give for `COc1ccc(CNC(=O)C(c2ccco2)N(C(=O)c2snc(C(N)=O)c2N)c2cccc(OC)c2)cc1` (stereo unspecified) here?
The value was 1.19% (inactive).

With `Cc1ccccc1-n1sc2cc(F)ccc2c1=O` as the compound, how does the “activity change, negative = inhibition” value read?
The value was -7.14% (inactive).

For `COc1cccc(CN(C)C(=O)c2ccc(Oc3ccccc3)cc2)c1OC`, which “activity change, negative = inhibition” value is on record?
Its value is 2.59% (inactive).

With `Cc1ccccc1Oc1cc(-n2ncc(Cl)c(Cl)c2=O)ncn1` as the compound, how does the “activity change, negative = inhibition” value read?
The value was 7.91% (inactive).

Which “activity change, negative = inhibition” value does the source give for `CC(C)C(c1nnnn1Cc1ccco1)N1CCN(c2nc3ccccc3s2)CC1` (stereo unspecified) here?
The value was -0.88% (inactive).

Which “activity change, negative = inhibition” value does the source give for `O=S(=O)(NCc1csc(-c2ccccc2)n1)c1ccc(Cl)s1` here?
The value was 3.27% (inactive).

For `CC(CNC(=O)c1cc(COc2ccc3ncccc3c2)on1)c1ccccc1` (stereo unspecified), which “activity change, negative = inhibition” value is on record?
The value was -3.81% (inactive).

Which “activity change, negative = inhibition” value does the source give for `N#Cc1ccc(CN2CCN(C(=O)c3ccc(S(=O)(=O)N4CCCCCC4)cc3)CC2)cc1` here?
The value was -5.72% (inactive).

With `O=[N+]([O-])c1cc(Br)c(O)c(/C=N/Nc2nnnn2-c2cccc3ccccc23)c1` as the compound, how does the “activity change, negative = inhibition” value read?
Its value is -0.201% (inactive).

With `O=S(=O)(Nc1cccnc1)c1cc(Cl)ccc1Cl` as the compound, how does the “activity change, negative = inhibition” value read?
The value was 2.38% (inactive).

Which “activity change, negative = inhibition” value does the source give for `COc1ccc2nc(C)cc(N3CCN(S(=O)(=O)c4ccccc4F)CC3)c2c1` here?
Its value is -1.34% (inactive).

With `COc1ccccc1CNc1ncnc2sccc12` as the compound, how does the “activity change, negative = inhibition” value read?
The value was 1.11% (inactive).

With `O=C(CC1S/C(=N/N=C2CCCCCC2)NC1=O)Nc1ccc(Br)cc1F` (stereo unspecified) as the compound, how does the “activity change, negative = inhibition” value read?
The value was 0.642% (inactive).

Which “activity change, negative = inhibition” value does the source give for `CN(C)S(=O)(=O)c1ccc(N2CCN(S(=O)(=O)c3ccc(F)cc3)CC2)c(Cl)c1` here?
The value was 1.41% (inactive).

Which Potency does the source give for `CCN(CC)c1ccc2nc3ccccc3[n+](CC)c2c1` here?
The Potency was 13.5 µM (active).

Which “activity change, negative = inhibition” value does the source give for `N#C/C(=N\Nc1ccc(S(=O)(=O)N2CCCCCC2)cc1)C(N)=S` here?
The value was -4.32% (inactive).

With `Cn1c2c(c(=O)n(C)c1=O)C(C(F)(F)F)(C(F)(F)F)N=C(c1ccc(Cl)cc1)N2` as the compound, how does the “activity change, negative = inhibition” value read?
Its value is 0.519% (inactive).

With `COc1ccc2ccccc2c1/C=N/NC(=O)c1nnn(-c2nonc2N)c1C(C)C` as the compound, how does the “activity change, negative = inhibition” value read?
The value was -4.51% (inactive).

With `CSc1cnn(Cc2ccccc2)c(=O)c1SCc1ccccc1` as the compound, how does the “activity change, negative = inhibition” value read?
The value was -0.181% (inactive).

With `O=C(Cn1cnc2ccccc21)Nc1ccc2c(c1)OCCCO2` as the compound, how does the “activity change, negative = inhibition” value read?
The value was 1.89% (inactive).

With `CCCCc1c(C)nc2nc(SCc3ccc(Cl)cc3)[nH]n2c1=O` as the compound, how does the “activity change, negative = inhibition” value read?
The value was -0.616% (inactive).

With `Cc1cccc(NC(=O)C2C3CCC4C(CCC32)C4(Cl)Cl)c1` (stereo unspecified) as the compound, how does the “activity change, negative = inhibition” value read?
Its value is -1.11% (inactive).

Which “activity change, negative = inhibition” value does the source give for `CCCCCC/C(C)=C1/SC(=S)NC1=O` here?
Its value is -0.358% (inactive).

For `Cc1ccc([N+](=O)[O-])cc1S(=O)(=O)Nc1ccc(-c2ccc(N3CCCC3)nn2)cc1`, which “activity change, negative = inhibition” value is on record?
Its value is -5.81% (inactive).

Which “activity change, negative = inhibition” value does the source give for `O=C(COc1ccccc1/C=C1\SC(=S)NC1=O)Nc1ccc(F)cc1` here?
The value was -2.81% (inactive).

Which “activity change, negative = inhibition” value does the source give for `CC(C)(C)c1cc2nc3c(c(=O)n2[nH]1)CN(Cc1ccccc1)C3=O` here?
The value was -3.97% (inactive).

Which “activity change, negative = inhibition” value does the source give for `CC(NC(=O)c1ccc([N+](=O)[O-])o1)C1CC2CCC1C2` (stereo unspecified) here?
The value was 2.74% (inactive).

For `CCCC(=O)OCCNc1cc(Sc2nc3ccccc3[nH]2)c2nonc2c1[N+](=O)[O-]`, which “activity change, negative = inhibition” value is on record?
The value was -7.55% (inactive).

Which “activity change, negative = inhibition” value does the source give for `O=C(Nc1cccc(S(=O)(=O)N2CCCCC2)c1)c1ccc2c(=O)n3c(nc2c1)CCCCC3` here?
Its value is -8.03% (inactive).

With `Cc1sc(N/N=C/c2cccnc2)nc1-c1ccccc1` as the compound, how does the “activity change, negative = inhibition” value read?
Its value is -1.97% (inactive).

With `Cc1c(Nc2cc(Cl)c3nonc3c2[N+](=O)[O-])c(=O)n(-c2ccccc2)n1C` as the compound, how does the “activity change, negative = inhibition” value read?
Its value is -9.16% (inactive).

For `COc1ccccc1C(=O)COC(=O)/C=C/c1ccccc1`, which “activity change, negative = inhibition” value is on record?
Its value is 3.14% (inactive).

Which “activity change, negative = inhibition” value does the source give for `CN(C)c1ccc(/C=C/c2cc[n+](C)cc2)cc1` here?
The value was -7.72% (inactive).

For `O=[N+]([O-])c1ccc(NC(=S)NCc2ccc(F)cc2)cc1`, which “activity change, negative = inhibition” value is on record?
The value was -9.76% (inactive).

Which “activity change, negative = inhibition” value does the source give for `N#C/C(=C(/O)COC(=O)c1ccc(C#N)cc1)c1nc2ccccc2s1` here?
Its value is -2.37% (inactive).

For `CCOC(=O)c1sc(NC(=O)c2cc(-c3ccccc3C)nc3ccccc23)c(C#N)c1C`, which “activity change, negative = inhibition” value is on record?
The value was -2.33% (inactive).

Which “activity change, negative = inhibition” value does the source give for `COc1ccc(NC(=O)/C(Cl)=C(/Cl)S(=O)(=O)Cc2ccccc2)cn1` here?
The value was -9.15% (inactive).

For `Cc1noc(C)c1COc1ccccc1C(=O)N(C)Cc1ccc(C(C)(C)C)cc1`, which “activity change, negative = inhibition” value is on record?
The value was -3.32% (inactive).

Which “activity change, negative = inhibition” value does the source give for `Cc1nn(-c2nc3ccccc3s2)c(N)c1-c1ccccc1` here?
Its value is -9.47% (inactive).

With `COc1ccc(C(=O)/C(=C\c2ccco2)N2C=CC=CC2=C(C#N)C#N)cc1` as the compound, how does the “activity change, negative = inhibition” value read?
The value was -3.62% (inactive).

Which “activity change, negative = inhibition” value does the source give for `CCOc1ccc(-c2csc(/C(C#N)=C\c3ccc(O)c([N+](=O)[O-])c3)n2)cc1` here?
The value was -9.37% (inactive).

With `O=[N+]([O-])c1ccc(NC(=S)NCCc2ccc(F)cc2)cc1` as the compound, how does the “activity change, negative = inhibition” value read?
Its value is -7.64% (inactive).

Which “activity change, negative = inhibition” value does the source give for `COc1ccc(C(=O)c2ccccc2)c2c(O)ccc(C(=O)c3ccccc3)c12` here?
Its value is -1.57% (inactive).

For `CC[n+]1ccc(/C=C/c2ccc(N(C)C)cc2)c2ccccc21`, which Potency is on record?
The Potency was 26.9 µM (active).

For `CC1CCCCN1C(=O)CSCC(=O)Nc1nc(-c2cccs2)cs1` (stereo unspecified), which “activity change, negative = inhibition” value is on record?
Its value is -1.89% (inactive).

With `COc1cc(/C=N/Nc2ccc(C(=O)O)cc2)ccc1O` as the compound, how does the “activity change, negative = inhibition” value read?
Its value is -5.88% (inactive).

For `Cc1nn(Cc2ccc(Cl)cc2)c(C)c1NC(=O)c1noc2c1CCc1ccccc1-2`, which “activity change, negative = inhibition” value is on record?
The value was -0.224% (inactive).
